Measurements reported in the supplement of paper PMC4166925.
± gives the standard deviation of the averaged measurements. The full ranking holds about 33,000 sequences; the median of “E-score (dimensionless, -0.5 to 0.5)” is about -0.046, and the highest 2% start at about 0.36. Shown is part of a subset that was picked to be rich in the highest values.

Each sequence was assayed on T1, SpTbr T-box DNA-binding domain (GST fusion) (assay: PBM E-score of 8-mer (E-score (dimensionless, -0.5 to 0.5)); Tbr is Tbrain of the sea star Patiria miniata (Pm) or the sea urchin Strongylocentrotus purpuratus (Sp); higher = stronger binding preference). Conditions: the construct has about 5 more residues each side.
T1 sequence: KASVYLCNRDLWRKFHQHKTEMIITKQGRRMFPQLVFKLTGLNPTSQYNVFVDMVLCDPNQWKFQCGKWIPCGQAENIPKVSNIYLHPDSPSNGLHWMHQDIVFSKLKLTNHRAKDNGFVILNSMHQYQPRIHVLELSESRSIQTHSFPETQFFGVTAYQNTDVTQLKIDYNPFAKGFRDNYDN
Procedure: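 Universal protein-binding microarray (Agilent AMADID 016060, 60-bp probes with a 35-bp variable region) incubated with 200 nM GST-fused Strongylocentrotus purpuratus Tbr T-box DNA-binding domain (residues 362-554) in PBS pH 7.5. Scored for every ungapped 8-mer (given with its reverse complement) as E-score (range -0.5 to 0.5; >0.45 counts as bound) and Z-score of median probe intensity. Two replicate arrays (datasets 1 and 2).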
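Note: protein at 200 nM in PBS on universal double-stranded arrays.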

Sequence | PBM E-score of 8-mer
AGCGTCCC | -0.148 ± 0.0096
CATAAAGA | -0.0483 ± 0.0071
AATCACAA | 0.212 ± 0.018
CGTTGAAG | 0.0941 ± 0.031
AAGGGTAT | -0.121 ± 0.02
CACGGTTA | -0.0116 ± 0.056
CGGTGTAG | 0.17 ± 0.083
CAGGTGAA | 0.199 ± 0.031
AAGGGGCA | -0.297 ± 0.042
CGGCCCTC | -0.119 ± 0.093
GTGGAAAA | 0.125 ± 0.036
GCTGTGGA | 0.151 ± 0.058
AAGGGAGA | -0.13 ± 0.033
AACACGTG | 0.36 ± 0.008
GATTTTCC | -0.00302 ± 0.027
GATGACAC | 0.402 ± 0.0092
ACTCTTCT | -0.224 ± 0.0037
TGCGTGAA | 0.3936 ± 0.0023
GCTCACAC | 0.448 ± 0.0095
CGCAGCAC | 0.0169 ± 0.017
ATACAGGG | -0.276 ± 0.015
CCACTTTC | 0.0779 ± 0.016

Sequence | PBM E-score of 8-mer
GATCGTGA | 0.173 ± 0.054
GATGCGAA | 0.202 ± 0.066
ACACACCC | 0.33 ± 0.0064
CGATAGTA | -0.122 ± 0.091
GGAGGGTA | -0.0485 ± 0.045
AGGCGACC | 0.012 ± 0.083
CCCCTAGG | -0.0502 ± 0.012
AGAGGTGA | 0.298 ± 0.023
CCTCAGAC | -0.204 ± 0.031
AACACCTA | 0.4609 ± 0.0024
ATCGCGCC | 0.4021 ± 0.0011
ATCGACAA | 0.213 ± 0.0072
ACGTGTTC | 0.1884 ± 0.00041
CGTGTAAA | 0.296 ± 0.027
CTTCGCGC | 0.407 ± 0.032
ATAGGTGA | 0.284 ± 0.032
CTCTTCAC | 0.292 ± 0.018
ACTCGCGA | 0.3822 ± 0.0018
GCTGTAAC | -0.0609 ± 0.029
AAGCGATA | 0.2613 ± 0.002
AGTGTTAA | 0.436 ± 0.021
CTACCGAG | -0.07 ± 0.013

Sequence | PBM E-score of 8-mer
ATAGATGA | -0.0521 ± 0.016
GGGCGTGA | 0.44 ± 0.015
CGTCGAGA | -0.0352 ± 0.014
ACGCAAGC | -0.101 ± 0.061
TACCTCTA | -0.164 ± 0.002
CCCCTTTC | -0.132 ± 0.052
ACACACCG | 0.224 ± 0.013
AAGTGCTA | 0.419 ± 0.014
CACCTGTC | 0.431 ± 0.019
CTAGTTTC | -0.105 ± 0.053
TTATTGAA | -0.142 ± 0.024
CACACCCC | 0.419 ± 0.025
CACTTGCG | 0.387 ± 0.026
CCCGATAA | 0.0927 ± 0.11
ATCACGCC | 0.403 ± 0.0051
GACCTTCC | -0.00679 ± 0.036
ATGGGGGG | -0.172 ± 0.0088
AGGAGGTA | -0.0388 ± 0.051
ACCCCTCT | -0.063 ± 0.085
CCTCCTCA | 0.0831 ± 0.027
ACACCATC | 0.3674 ± 0.0022
GACGTGCA | 0.0705 ± 0.07

Sequence | PBM E-score of 8-mer
AACCTAAC | -0.0237 ± 0.04
ACTCTCAC | 0.285 ± 0.036
AAAGTAGA | -0.0436 ± 0.055
CGAACGAG | 0.0552 ± 0.067
CTTAGCAC | 0.364 ± 0.0057
CACACCTA | 0.4806 ± 0.0011
GAACGCCC | 0.138 ± 0.0086
GAACTTGA | -0.0691 ± 0.0032
GTAGCTTA | -0.0295 ± 0.0053
AGGTGAGG | 0.4113 ± 0.0021
GCCAGGCC | -0.217 ± 0.036
CGATACAG | -0.0251 ± 0.13
AGTGACAA | 0.397 ± 0.014
CTCCAAGA | -0.0401 ± 0.032
AGGTGGTG | 0.34049 ± 0.00016
CCACCCTA | 0.0825 ± 0.11
CCGGTGAG | 0.089 ± 0.024
ACTCTCCG | -0.0225 ± 0.053
ATGACACC | 0.4599 ± 0.0031
ATGTGTCA | 0.4671 ± 0.00078
